# PubChem BioAssay (NCATS)
# Results filed as inconclusive are left out. Active and inactive are the calls of the source. Calls follow the shape of the dose curve; as a rule, active = well fitted inhibition curve with a large enough effect; inconclusive = small, poorly fitted or top-dose-only effect; inactive = flat fitted curve, though single readings scatter.
# Biological target: Luciferin 4-monooxygenase (Photinus pyralis) (UniProt P08659)
# Test: Biochemical firefly luciferase enzyme assay for NPC (AID 624030);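 also: 0% = DMSO and -100% = full luciferase inhibition by PTC124 control; nearly all actives have a fitted effect of over 70% in size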
# Settings: purified P. pyralis luciferase, luminescence, 5 min; series mostly up to 58.6 µM; activity change, negative = inhibition: at the top concentration
# From the text: Charcot-Marie-Tooth-Association [CMTA] National Center for Advancing Translational Sciences [NCATS] Charcot-Marie-Tooth (CMT) disease was first characterized by Jean-Martin Charcot and Pierre Marie in France and, independently, by Howard Henry Tooth in England in 1886. CMT is one of the most common inherited neurological diseases, affecting approximately 1 in 2,500 Americans. […] The most prevalent type of CMT is known as CMT1A and caused by a duplication of the PMP22 gene which leads to over-expression of this protein. PMP22 is a glycosylated intrinsic membrane protein accounting for 2-5% of the myelin protein content, and its over-expression results in demyelination and subsequently axonal loss. A pair of cellular transcription-based assays was developed in the S16 rat Schwann cell lines (Hai, M., et al., 2002) stably transfected with orthogonal reporters - firefly luciferase (Fluc) and beta-lactamase (beta-Lac) - whose expression is driven by an intronic regulatory element of the PMP22 gene (Jones, E.A., et al., 2011) to recapitulate endogenous expression of PMP22. A comprehensive library of approved drugs, the NCGC Pharmaceutical Collection (Huang, R., et al., 2011), was screened in the cross-validating platform of the orthogonal reporter assays to identify drug modulators inhibitory towards PMP22 expression. A set of counter-screens was devised to address non-specific activity of the library. An ATP-dependent CellTiter-Glo assay (developed by Promega Corp) was utilized to control cell viability. In addition, biochemical Fluc enzyme assay was performed to assess direct inhibition of the Fluc enzymatic activity. References Hai, M., Muja, N., DeVries, G.H., Quarles, R.H. and Patel, P.I. Comparative analysis of Schwann cell lines as model systems for myelin gene transcription studies. J Neurosci Res, 2002. 69(4): pp 497-508 Huang, R., Southall, N., Wang, Y., Yasgar A., Shinn P., Jadhav, A. , Nguyen, D.-T. and Austin, C.P., The NCGC pharmaceutical collection: a comprehensive resource of clinically approved drugs enabling repurposing and chemical genomics. Sci Transl Med, 2011. 3(80): p. 80ps16.
# Compounds were transferred to the plates in 23nl, and one microliter/well luciferase enzyme-buffer solution (10 nM P. pyralis luciferase and 50 mM Tris Acetate final concentrations) was dispensed yielding a final reaction volume of […]. Luciferase luminescence was measured by a ViewLux plate reader within 5 minutes of enzyme-buffer addition. The % activity was determined by normalizing to the average readings of PTC124 (a positive control) relative to DMSO (0% Activity). The concentration-effect curves were then classified based on curve quality (r2), response magnitude and degree of measured activity.
# Sequence of Luciferin 4-monooxygenase (Photinus pyralis) (P08659 whole entry, looked up): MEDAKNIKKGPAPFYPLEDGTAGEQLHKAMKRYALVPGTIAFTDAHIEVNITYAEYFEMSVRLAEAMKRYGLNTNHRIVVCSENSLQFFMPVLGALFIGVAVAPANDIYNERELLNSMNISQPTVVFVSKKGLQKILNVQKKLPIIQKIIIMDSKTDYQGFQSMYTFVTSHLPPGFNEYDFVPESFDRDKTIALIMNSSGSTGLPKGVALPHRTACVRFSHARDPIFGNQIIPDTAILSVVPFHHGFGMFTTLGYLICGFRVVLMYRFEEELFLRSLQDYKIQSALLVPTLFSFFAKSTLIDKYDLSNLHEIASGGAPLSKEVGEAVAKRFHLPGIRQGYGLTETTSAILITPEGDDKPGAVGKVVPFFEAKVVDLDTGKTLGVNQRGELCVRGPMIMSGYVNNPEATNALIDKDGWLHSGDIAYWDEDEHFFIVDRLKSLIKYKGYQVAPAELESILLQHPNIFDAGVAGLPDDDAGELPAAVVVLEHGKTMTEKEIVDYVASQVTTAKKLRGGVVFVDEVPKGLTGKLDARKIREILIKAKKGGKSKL
SMILES,"activity change, negative = inhibition",Potency
CCOC(=O)c1ccc(N)cc1,-1.64% [at 24.9 µM] (inactive),–
OC1C(O)C(O)C(O)C(O)C1O (stereo not given),5.16% (inactive),–
CN(C)CCOC(c1ccc(Cl)cc1)c1ccccn1 (stereo not given),4.74% (inactive),–
COc1cc(C)nc(-n2nc(C)cc2OC)n1,-1.39% [at 24.9 µM] (inactive),–
CC[C@H](c1ccc(O)cc1)[C@@H](CC)c1ccc(O)cc1,-10.4% [at 24.9 µM] (inactive),–
Cc1c[nH]c2ccccc12,2.39% (inactive),–
COC(=O)C(c1ccccc1Cl)N1CCc2sccc2C1 (stereo not given),1.19% (inactive),–
OC(C#CCN1CCCC1)(c1ccccc1)c1ccccc1,1.52% (inactive),–
COc1ccc2c(c1)c1c3n2CCN(C)C3=NCC1,4.25% (inactive),–
Cc1ccc(O)c([C@H](CCN(C(C)C)C(C)C)c2ccccc2)c1,1.85% (inactive),–
CC(=O)NCCCCCC(=O)O,1.28% (inactive),–
CCCCN=C(N)N=C(N)N,-0.954% (inactive),–
CN1CCN(CCC(=O)N2c3ccccc3Sc3ccc(C(F)(F)F)cc32)CC1,7.4% (inactive),–
C#C[C@]1(OC(C)=O)CC[C@H]2[C@@H]3CCC4=C/C(=N/O)CC[C@@H]4[C@H]3CC[C@@]21CC,-8.36% (inactive),–
NS(=O)(=O)Cc1noc2ccccc12,4.59% (inactive),–
CC(=O)Nc1ncc([N+](=O)[O-])s1,-5.42% (inactive),–
COc1ccc(-c2cc(C(F)F)nn2-c2ccc(S(N)(=O)=O)cc2)cc1F,1.02% (inactive),–
CCCN(CCc1cccs1)[C@H]1CCc2c(O)cccc2C1,6.78% (inactive),–
Cc1ncc(CO)c(C=O)c1O,-2.31% (inactive),–
O=S(=O)(O)c1ccc(O)cc1,1.66% (inactive),–

SMILES,"activity change, negative = inhibition",Potency
CN1CCC(OC(c2ccccc2)c2ccccc2)CC1,26.4% [at 24.9 µM] (inactive),–
CN(C)C(=O)Nc1ccc(Cl)c(Cl)c1,-9.21% (inactive),–
CCc1ccc(C(=O)C(C)CN2CCCCC2)cc1 (stereo not given),-0.323% (inactive),–
C[N+]1(C)CCC(=C(c2ccccc2)c2ccccc2)CC1,1.91% [at 24.9 µM] (inactive),–
CCCCc1cc2ccccc2c(OCCN(C)C)n1,11.3% [at 24.9 µM] (inactive),–
COc1cc([C@H]2Oc3cc([C@H]4Oc5cc(O)cc(O)c5C(=O)[C@@H]4O)ccc3O[C@@H]2CO)ccc1O,-10.1% (inactive),–
NC(N)=NCc1cccc(I)c1,–,inactive
O=c1[nH]c(=O)n([C@H]2C[C@H](O)[C@@H](CO)O2)cc1F,1.13% (inactive),–
CCOC(=O)[C@@](C)(N)Cc1ccc(O)c(O)c1,-4.8% (inactive),–
CCc1nn(CCCN2CCN(c3cccc(Cl)c3)CC2)c(=O)n1CCOc1ccccc1,1.68% (inactive),–
Cc1cccc(C)c1NC(=O)c1ccccc1C(=O)O,-0.151% (inactive),–
CCCCCCCCCCCCCCCC(=O)O,-0.833% (inactive),–
CN1CCN(c2cc3c(cc2F)c(=O)c(C(=O)O)cn3-c2ccc(F)cc2)CC1,-1.58% (inactive),–
Oc1ccc(Cl)cc1Cc1cc(Cl)ccc1O,-8.69% (inactive),–
CCCCCCCCOc1ccc(C(=O)c2ccccc2)c(O)c1,-0.843% (inactive),–
O=C(O)P(=O)(O)O,1.57% (inactive),–
CCC(C(=O)OCCOCCN(CC)CC)c1ccccc1 (stereo not given),-15.6% (inactive),–
NC(=O)c1ccccc1O,-0.798% (inactive),–
CCN(CC)CCNc1ccc(CO)c2sc3ccccc3c(=O)c12,4.72% (inactive),–
O=C(CCN1CCN2CCCC2C1)N1c2ccccc2Sc2ccc(Cl)cc21 (stereo not given),6.33% (inactive),–
